Experimental data from PubChem BioAssay.
Values without a mark were called inactive. The rule behind the calls is not given here.

What follows are compounds tested on Aerobactin synthetase IucA (Klebsiella pneumoniae hvKP1) (assay: IucA enzyme inhibition, primary screen, biochemical, Spectrum library (AID 1346200;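 note: 100% = wells without compound and 0% = wells lacking enzyme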)). Conditions: malachite green pyrophosphate, A620, at 8 µM, stronger effect = lower value.

SMILES	activity remaining [%]
CC[C@H](C)C(=O)O[C@H]1CCC=C2C=C[C@H](C)C(CCC3C[C@@H](O)CC(=O)O3)[C@H]21 (some centres not stated)	102
CN(C)CCc1c[nH]c2ccc(Cn3cncn3)cc12	102
COc1cc(C(=O)O[C@H]2CC[C@@]3(C)[C@@H]4CC[C@H]5[C@]6(O)C[C@H](O)[C@@]7(O)[C@@H](CN8C[C@@H](C)CC[C@H]8[C@@]7(C)O)[C@]6(O)C[C@@]53OC24O)cc(OC)c1OC	123
CO/N=C1\CN(c2nc3c(cc2F)c(=O)c(C(=O)O)cn3C2CC2)CC1CN (configuration not stated)	106
CC(=O)Nc1c(I)cc(I)c(C(=O)O)c1I	119
S=c1nc[nH]c2nc[nH]c12	120
Nc1ccc(S(=O)(=O)Nc2ncccn2)cc1	120
OCCOCCN1CCN(C2=Nc3ccccc3Sc3ccccc32)CC1	105
CC(CCC(=O)O)[C@H]1CCC2C3C(C[C@H](O)[C@@]21C)[C@@]1(C)CC[C@@H](O)C[C@H]1C[C@H]3O (some centres not stated)	99.6
CC(C(=O)O)[C@H]1CCC2C3CC=C4C[C@@H](O)CC[C@]4(C)C3CC[C@@]21C (some centres not stated)	98.4
C[C@H]1[C@H](C)CC[C@]2(C(=O)O)CC[C@]3(C)C(=CCC4[C@@]5(C)C[C@@H](O)[C@H](O)[C@@](C)(CO)C5[C@H](O)C[C@]43C)[C@H]12 (some centres not stated)	110
OC[C@@H](O)C(O[C@@H]1O[C@H](CO)[C@H](O)[C@H](O)[C@H]1O)[C@H](O)[C@@H](O)CO (some centres not stated)	116
